The values below come from PubChem BioAssay.

The target of experiment [1] is PEG-3 (UniProt Q6IN02). The experiment can be described thus: inhibition of PEG-3 promoter-driven reporter – cell-based, HeLa, luciferase, CREF/GAPDH counter-screen panel, dose response (AID 624167). As to conditions: CREF/GAPDH counter-screens; HeLa PEG-Prom luciferase reporter, overnight, run 1, dose range 1, at 100 µM (top of the series) unless noted. Background: A counterscreen serves to expose hits that act by an unwanted route or on another target.

In experiment [2] the target is PEG-3 (UniProt Q6IN02). The experiment is described as above. The settings on record: CREF/GAPDH counter-screens; HeLa PEG-Prom luciferase reporter, overnight, run 2, dose range 1, at 100 µM (top of the series) unless noted.

PEG-3, sequence (Q6IN02 whole entry, looked up): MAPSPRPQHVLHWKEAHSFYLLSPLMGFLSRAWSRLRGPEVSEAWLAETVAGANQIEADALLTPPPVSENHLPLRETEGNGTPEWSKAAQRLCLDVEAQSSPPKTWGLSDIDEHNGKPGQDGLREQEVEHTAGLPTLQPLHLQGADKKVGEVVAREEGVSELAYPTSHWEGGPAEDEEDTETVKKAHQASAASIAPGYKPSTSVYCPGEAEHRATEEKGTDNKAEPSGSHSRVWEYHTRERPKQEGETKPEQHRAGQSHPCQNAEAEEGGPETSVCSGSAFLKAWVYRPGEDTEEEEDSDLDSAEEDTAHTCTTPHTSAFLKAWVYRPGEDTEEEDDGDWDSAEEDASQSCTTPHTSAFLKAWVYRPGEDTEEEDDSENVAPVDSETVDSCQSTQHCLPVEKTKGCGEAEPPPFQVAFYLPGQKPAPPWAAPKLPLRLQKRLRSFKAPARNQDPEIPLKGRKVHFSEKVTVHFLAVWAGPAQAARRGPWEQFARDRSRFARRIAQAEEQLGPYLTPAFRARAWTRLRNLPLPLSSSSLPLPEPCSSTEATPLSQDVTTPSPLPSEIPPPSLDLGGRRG

As to `Cc1c(C(=O)Nc2ccc(S(=O)(=O)N(C)C3CCN(C)CC3)cc2)oc2c(Cl)cccc12`, the inhibition is 102% with PEG-3 [1] and 99.1% with PEG-3 [2].
`O=C(Sc1cccc2cccnc12)c1ccccc1Br`: the inhibition with PEG-3 [1] turned out to be 99.3%; with PEG-3 [2], 93.8%.
`c1ccc(CN2CCC(Nc3nc(-c4cccnc4)nc4ccccc34)CC2)cc1`: the inhibition was 102% in the experiment with PEG-3 [1] and 94.1% with PEG-3 [2].
`NC(=O)c1nsc(C(=O)N(c2ccccc2F)C(C(=O)NCc2ccccc2)c2ccc(O)cc2)c1N` (stereo unspecified): the inhibition in the experiment with PEG-3 [1] is 98.6%; with PEG-3 [2], 99.3%.
For the compound `COc1cccc(Nc2nc(C(N)Cc3ccccc3)cs2)n1` (stereo unspecified), the values for the inhibition with PEG-3 [1] and with PEG-3 [2] were 97.8% and 99.1%, respectively.
On to `O=C1OCCC1Sc1nnc(-c2ccc(Cl)cc2Cl)o1` (stereo unspecified), for which the inhibition was determined as 92.6% with PEG-3 [1] and 94.1% in the experiment with PEG-3 [2].
With `Cc1ccc(-c2nc(C(Cl)Cl)c3ccccc3n2)cc1`, the inhibition was found to be 96.2% with PEG-3 [1] and 97.4% with PEG-3 [2].
For `COc1cc(-c2cc(C(=O)N(C)Cc3ccccc3)c3ccccc3n2)cc(OC)c1OC`, in that order: 79.4% and 94.8%.
In the case of `Cc1cccc2c1-c1sc(C(=O)NCCCN3CCCC(C)C3)cc1CO2` (stereo unspecified), the results for the inhibition in the experiment with PEG-3 [1] and with PEG-3 [2] were 99.3% and 98.5%, respectively.
For `Cc1ccc2[nH]c3c(c2c1)CCCC3NC(=O)CCl` (stereo unspecified), the inhibition in the experiment with PEG-3 [1] stood at 97%; with PEG-3 [2], 96.5%.
As to `O=C1CSC(=S)N1Cc1cccnc1`, the inhibition with PEG-3 [1] stood at 96.9%; with PEG-3 [2], 101%.
As for `CN(C)c1ccc(/C=N/NC(=O)c2nnn(-c3nonc3N)c2COc2ccc(F)cc2)cc1`, the inhibition with PEG-3 [1] was 2.41%; in the experiment with PEG-3 [2], -13.2%.
With `COc1ccc2c(c1)C=C([C@@H]1C[C@H]3CN(c4ccccc4)C(=O)[C@]34CCCN14)CO2`, the inhibition with PEG-3 [1] came out at 65.2%; with PEG-3 [2] it was 74%.
Take `Cc1ccc(C(=O)N/C(=C\c2ccc(-c3cccc([N+](=O)[O-])c3)o2)C(=O)NCCCN(C)C)cc1`: the inhibition amounted to 102% with PEG-3 [1] and 98.8% with PEG-3 [2].
For `CCN(CC)CCSc1nnc2c3cc(C)ccc3n(Cc3ccccc3)c2n1` the same measures were 102% and 99.8%.
On to `O=C1c2ccccc2C(=O)C12OC2c1ccc(Cl)cc1Cl` (stereo unspecified), for which the inhibition with PEG-3 [1] was determined as 99%; with PEG-3 [2], 102%.
On to `O=C1/C(=C/c2ccccc2Cl)SC(=S)N1CCCC(=O)N(CCO)c1ccccc1`, for which the inhibition in the experiment with PEG-3 [1] worked out at 99.7%; in the experiment with PEG-3 [2] it was 102%.
For `Cc1cc(-n2c(SCC(=O)Nc3ccc(F)c(F)c3)nc3n[nH]c(C)c3c2=N)ccc1Cl`, in that order: 100% and 95.3%.
Turning to `Fc1ccc([C@@H]2CCNC[C@H]2COc2ccc3c(c2)OCO3)cc1`, the figures for the inhibition with PEG-3 [1] and with PEG-3 [2] were 102% and 101%, respectively.
In the case of `O=c1cc2oc3cc(O)c(O)cc3c(-c3ccccc3[N+](=O)[O-])c-2cc1O`, the figures for the inhibition with PEG-3 [1] and with PEG-3 [2] were 93.5% and 99.6%, respectively.
Regarding `CCC(C)NCCOCCOc1ccc(Cl)c2ccccc12` (stereo unspecified), the inhibition with PEG-3 [1] was 102%; with PEG-3 [2], 98.8%.
With `CN(C)CCCNc1ncnc2oc(-c3ccccc3)c(-c3ccccc3)c12`, the inhibition was 102% with PEG-3 [1] and 101% with PEG-3 [2].
On to `COc1ccc(-c2nc(NC(=O)c3n[nH]c(=O)c4ccccc34)sc2C)cc1`, for which the inhibition with PEG-3 [1] stood at 14%; with PEG-3 [2] it was 30.7%.
For the compound `CC(C)n1cc(CN2CCC(C(=O)Nc3cccc(-c4cccc(Cl)c4)c3)CC2)cn1`, the inhibition with PEG-3 [1] came out at 99.3%; with PEG-3 [2] it was 101%.
For `CCN(CCN(C)C)C(=O)C1CCN(S(=O)(=O)c2c(C)noc2/C=C/c2ccccc2F)CC1`, the inhibition with PEG-3 [1] stood at 90.8%; with PEG-3 [2], 97.5%.
Consider `Cc1ccc(Cn2c(=N)n(CC(=O)c3ccccc3)c3ccccc32)cc1`, for which the inhibition with PEG-3 [1] came to 101%; with PEG-3 [2], 102%.
As for `CC1(C)CC(NC(=O)c2sc3cc(Cl)ccc3c2Cl)CC(C)(C)N1`, the inhibition turned out to be 99.4% with PEG-3 [1] and 101% in the experiment with PEG-3 [2].
As to `CC(C)CC(N)c1csc(NC(=O)Nc2ccccc2C(C)(C)C)n1` (stereo unspecified), the inhibition was determined as 102% with PEG-3 [1] and 101% with PEG-3 [2].
For the compound `CCCN(CC(=O)Nc1cc(Cl)cc(Cl)c1)CC(=O)Nc1ccc(F)c(F)c1F`, the values for the inhibition with PEG-3 [1] and in the experiment with PEG-3 [2] were 101% and 99%, respectively.
Turning to `C/C(=N\N=C(N)N)c1ccc(Cl)cc1Cl`, the figures for the inhibition in the experiment with PEG-3 [1] and with PEG-3 [2] were 99.4% and 101%, respectively.
Turning to `COc1ccc(CC(N)c2csc(NC(=O)Nc3cc(OC)ccc3OC)n2)cc1` (stereo unspecified), the inhibition in the experiment with PEG-3 [1] was found to be 94.3%; with PEG-3 [2], 98.7%.
For `CCCCC(=O)NC(c1ccccc1Cl)c1ccc2cccnc2c1O` (stereo unspecified) the same measures were 70.2% and 87.3%.
With `CC(=O)c1ccc(Nc2cc(C)nc3ccc(C)cc23)cc1`, the values for the inhibition with PEG-3 [1] and with PEG-3 [2] were 99.2% and 102%, respectively.
Regarding `Oc1ccc(C[C@H]2CNCCN2CCc2cc(C(F)(F)F)cc(C(F)(F)F)c2)cc1`, the inhibition was found to be 97.5% with PEG-3 [1] and 102% with PEG-3 [2].
Regarding `COc1ccc(C2NCCc3c2[nH]c2ccccc32)cc1COc1ccc(F)cc1` (stereo unspecified), the inhibition in the experiment with PEG-3 [1] was 98.9%; with PEG-3 [2] it was 101%.
For the compound `Cc1ccc(C)c(OCC(O)CN2CCC(CN3C(=O)c4cccc5cccc(c45)C3=O)CC2)c1` (stereo unspecified), the results for the inhibition with PEG-3 [1] and in the experiment with PEG-3 [2] were 99.2% and 96.1%, respectively.
For `CCOC(=O)c1sc2nc(CSc3ccccc3)nc(N3CCCN(C)CC3)c2c1C`, the inhibition was found to be 101% with PEG-3 [1] and 99% with PEG-3 [2].
As to `CCCCCCOc1ccc(/C(C)=N/NC2=NCCN2)cc1`, the inhibition with PEG-3 [1] and with PEG-3 [2] was 101% in each case.
Turning to `CCCCCCCCCC[N+](C)(C)CC/C=C1/c2ccccc2Sc2ccc(Cl)cc21`, the results for the inhibition with PEG-3 [1] and with PEG-3 [2] were 99.8% and 101%, respectively.
As to `CC(C)CN(C(=O)COC(=O)/C=C/c1ccc(Cl)c(Cl)c1)c1c(N)n(Cc2ccccc2)c(=O)[nH]c1=O`, the inhibition with PEG-3 [1] was -7.53%; in the experiment with PEG-3 [2] it was -24.4%.
`O=[N+]([O-])c1cc(Cl)cc(/C=N\Nc2ccccn2)c1O`: the inhibition with PEG-3 [1] was found to be 28.9%; with PEG-3 [2], 40.5%.
For the compound `COc1ccc(CNC(=O)Nc2nc(C(N)Cc3ccc(F)cc3)cs2)cc1` (stereo unspecified), the results for the inhibition with PEG-3 [1] and in the experiment with PEG-3 [2] were 102% and 101%, respectively.
On to `COc1cc(OC)c(OC)cc1CCC(C)NCCC(c1ccccc1)c1ccccc1` (stereo unspecified), for which the figures for the inhibition with PEG-3 [1] and in the experiment with PEG-3 [2] were 100% and 96.7%, respectively.

By inhibition is commonly meant the change of the read-out against control, counted positive when it falls.
